Measurements reported in PubChem BioAssay AID1159580 (chemical genetic matrix, 2015).
The whole screen tested about 5,500 compounds, of which about 2,000 (36%) were called active. Not shown: some 18% with an inconclusive outcome. Rule as the data show it: active = normalized growth mostly below about 0.91 (no sharp cut-off); inconclusive = no clear call, values can overlap the other calls; inactive = mostly above about 0.92. The list shows a part of the results.

Assay: chemical genetic growth profiling, strain panel (AID 1159580);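 also: tested at 20 µM; growth read once vehicle control cultures reached saturation at 30 °C; 1 = growth at the plate median or of vehicle wells; lower values mean less growth of the strain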
Conditions: growth OD

Measured: normalized growth

CC(=O)c1cc2c(cc1O)OC(C)(C)C=C2
inactive: S. cerevisiae deletion strains, locus YAL013W, strain DEP1, active compounds read low 0.991 | S. cerevisiae deletion strains, locus YBR021W, strain FUR4, active compounds read low 1.01 | S. cerevisiae deletion strains, locus YBR229C, strain ROT2, active compounds read low 0.983 | S. cerevisiae deletion strains, locus YCL029C, strain bik1, active compounds read low 0.993 | S. cerevisiae deletion strains, locus YDL035C, strain GPR1, active compounds read low 1 | S. cerevisiae deletion strains, locus YDL074C, strain BRE1, active compounds read low 0.974 | S. cerevisiae deletion strains, locus YDL101C, strain DUN1, active compounds read low 0.999 | S. cerevisiae deletion strains, locus YDL134C, strain PPH21, active compounds read low 1.01 | S. cerevisiae deletion strains, locus YDL185W, strain tfp1, active compounds read low 0.993 | S. cerevisiae deletion strains, locus YDL192W, strain arf1, active compounds read low 0.976 | S. cerevisiae deletion strains, locus YDR162C, strain NBP2, active compounds read low 1 | S. cerevisiae deletion strains, locus YDR318W, strain mcm21, active compounds read low 0.999 | S. cerevisiae deletion strains, locus YDR388W, active compounds read low 0.992 | S. cerevisiae deletion strains, locus YDR502C, strain sam2, active compounds read low 1 | S. cerevisiae deletion strains, locus YER110C, active compounds read low 0.979 | S. cerevisiae deletion strains, locus YER155C, strain BEM2, active compounds read low 0.975 | S. cerevisiae deletion strains, locus YER167W, strain BCK2, active compounds read low 0.96 | S. cerevisiae deletion strains, locus YGL078C, strain dbp3, active compounds read low 1.03 | S. cerevisiae deletion strains, locus YGL086W, strain mad1, active compounds read low 0.972 | S. cerevisiae deletion strains, locus YGL248W, strain PDE1, active compounds read low 0.997 | S. cerevisiae deletion strains, locus YGR078C, strain PAC10, active compounds read low 1.01 | S. cerevisiae deletion strains, locus YGR135W, strain pre9, active compounds read low 1.02 | S. cerevisiae deletion strains, locus YGR252W, strain gcn5, active compounds read low 1.07 | S. cerevisiae deletion strains, locus YHR079C, strain IRE1 (second series), active compounds read low 0.988 | S. cerevisiae deletion strains, locus YHR094C, strain hxt1, active compounds read low 0.983 | S. cerevisiae deletion strains, locus YHR129C, strain ARP1, active compounds read low 0.991 | S. cerevisiae deletion strains, locus YHR200W, strain rpn10, active compounds read low 0.97 | S. cerevisiae deletion strains, locus YIL066C, strain RNR3, active compounds read low 0.979 | S. cerevisiae deletion strains, locus YIL073C, strain SPO22, active compounds read low 1.03 | S. cerevisiae deletion strains, locus YIL125W, strain kgd1, active compounds read low 0.974 | S. cerevisiae deletion strains, locus YIR030C, strain dcg1, active compounds read low 0.982 | S. cerevisiae deletion strains, locus YJL095W, strain BCK1, active compounds read low 1.02 | S. cerevisiae deletion strains, locus YJL134W, strain LCB3, active compounds read low 0.98 | S. cerevisiae deletion strains, locus YJL168C, strain set2, active compounds read low 0.991 | S. cerevisiae deletion strains, locus YJL187C, strain SWE1 (second series), active compounds read low 1.03 | S. cerevisiae deletion strains, locus YJR043C, strain POL32, active compounds read low 0.935 | S. cerevisiae deletion strains, locus YKL009W, strain mrt4, active compounds read low 1.01 | S. cerevisiae deletion strains, locus YKL068W, active compounds read low 0.973 | S. cerevisiae deletion strains, locus YKL085W, strain MDH1 (second series), active compounds read low 0.976 | S. cerevisiae deletion strains, locus YKL085W, strain MDH1, active compounds read low 0.976 | S. cerevisiae deletion strains, locus YKL190W, strain CNB1, active compounds read low 0.991 | S. cerevisiae deletion strains, locus YKR001C, strain vps1, active compounds read low 0.968 | S. cerevisiae deletion strains, locus YLR039C, strain RIC1, active compounds read low 0.952 | S. cerevisiae deletion strains, locus YLR058C, strain SHM2, active compounds read low 0.999 | S. cerevisiae deletion strains, locus YLR102C, strain apc9, active compounds read low 0.981 | S. cerevisiae deletion strains, locus YLR268W, strain sec22, active compounds read low 0.99 | S. cerevisiae deletion strains, locus YLR330W, strain CHS5, active compounds read low 0.983 | S. cerevisiae deletion strains, locus YLR418C, strain cdc73, active compounds read low 0.964 | S. cerevisiae deletion strains, locus YML016C, strain PPZ1, active compounds read low 0.938 | S. cerevisiae deletion strains, locus YML032C, strain rad52, active compounds read low 0.993 | S. cerevisiae deletion strains, locus YML124C, strain tub3, active compounds read low 0.965 | S. cerevisiae deletion strains, locus YMR078C, strain ctf18, active compounds read low 0.956 | S. cerevisiae deletion strains, locus YMR223W, strain ubp8, active compounds read low 1.01 | S. cerevisiae deletion strains, locus YMR307W, strain GAS1, active compounds read low 1.15 | S. cerevisiae deletion strains, locus YNL067W, strain RPL9B, active compounds read low 1.01 | S. cerevisiae deletion strains, locus YNL233W, strain BNI4, active compounds read low 0.991 | S. cerevisiae deletion strains, locus YNL250W, strain rad50, active compounds read low 0.997 | S. cerevisiae deletion strains, locus YNL271C, strain bni1, active compounds read low 0.977 | S. cerevisiae deletion strains, locus YNL298W, strain CLA4, active compounds read low 1.01 | S. cerevisiae deletion strains, locus YNL307C, strain MCK1, active compounds read low 0.975 | S. cerevisiae deletion strains, locus YNR052C, strain pop2, active compounds read low 1.06 | S. cerevisiae deletion strains, locus YOL012C, strain htz1 0.862 | S. cerevisiae deletion strains, locus YOL147C, strain pex11, active compounds read low 0.96 | S. cerevisiae deletion strains, locus YOR061W, strain CKA2, active compounds read low 0.982 | S. cerevisiae deletion strains, locus YOR069W, strain VPS5, active compounds read low 0.989 | S. cerevisiae deletion strains, locus YOR136W, strain idh2, active compounds read low 1.01 | S. cerevisiae deletion strains, locus YOR144C, strain elg1, active compounds read low 0.984 | S. cerevisiae deletion strains, locus YOR184W, strain ser1, active compounds read low 0.901 | S. cerevisiae deletion strains, locus YOR316C, strain cot1, active compounds read low 0.985 | S. cerevisiae deletion strains, locus YPR119W, strain clb2, active compounds read low 0.982 | S. cerevisiae deletion strains, locus YPR141C, strain kar3, active compounds read low 0.962 | S. cerevisiae deletion strains, locus YPR163C, strain tif3, active compounds read low 0.993 | S. cerevisiae deletion strains, locus YPR167C, strain met16, active compounds read low 0.993 | S. cerevisiae deletion strains, strain wtn01, active compounds read low 0.947 | S. cerevisiae strains, strain wild type, active compounds read low 0.983
active: S. cerevisiae deletion strains, locus YDR101C, strain arx1, active compounds read low 0.891 | S. cerevisiae deletion strains, locus YLR371W, strain rom2, active compounds read low 0.808
